The list is not random: actives were taken first. Their share in the collection is about 7.4%.
Rab9 prom act = Rab9 promoter activation | Huh7 Rab9 promoter-luciferase reporter, luminescence, 24 h | actives 2.8% (n = 320,000) | Potency, µM (series often up to 9.22 µM), most hits filed as activators; note: nearly all actives have a fitted effect of over 60% in size
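Stable Rab9-luc Huh7, 1500 cells/well, 2 h settle; cmpd in DMSO, 24 h, 37 °C/5% CO2; luciferase reagent 10 min RT; luminescence.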
ELG1 genotoxic = genotoxicity induction in ELG1-luciferase HEK293T cells | actives 1.3% (n = 330,000) | HEK293T ELG1-luciferase reporter, luminescence, 16 h | Potency, µM (top dose mostly 46 µM), most hits filed as activators; note: nearly all actives have a fitted effect of over 60% in size
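16 hr compound incubation (37 °C, 5% CO2) of HEK293T cells carrying luciferase-tagged ELG1; luciferase then measured by ONE-Glo luminescence after 30 min at RT.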
NPC1 prom act = NPC1 promoter activation | Huh7 NPC1 promoter luciferase reporter, 24 h | Potency, µM (top dose mostly 9.22 µM), usual class: activators | AID 485313 | actives 2.4% (n = 320,000); note: nearly all actives have a fitted effect of over 60% in size
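Luminescence from an NPC1 promoter-driven luciferase reporter in stably transfected Huh7 cells was measured after 24 h compound treatment at 37 °C, followed by 10 min ambient incubation with luciferase detection reagent.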
KinaseGlo FLuc = blocks Kinase-Glo luciferase, a counter-screen artifact | Q27757 | Kinase-Glo luciferase, ATP luminescence, 8 min | Potency, µM (doses to about 38.3 µM), actives largely listed as inhibitors | actives 0.28% (n = 200,000); note: nearly all actives have a fitted effect of over 60% in size
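Recombinant Kinase-Glo luciferase, 10 uM ATP (linear range), luciferin; imidazole pH 7.2 / KCl / MgCl2 / Tween / BSA buffer; 8 min RT; luminescence.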
SMN2 splice up = SMN2 splice variant enhancement | HEK293 SMN2-luciferase splicing reporter, luminescence, 30-36 h | Potency, µM (highest dose often 46.1 µM), hits mostly activators | actives 2.8% (n = 210,000); note: nearly all actives have a fitted effect of over 55% in size
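qHTS luciferase splicing reporter: luminescence rises when SMN2 exon 7 is included in transfected HEK293 cells. Compound exposure lasted 30-36 h at 37C, with 4.5 mM final sodium butyrate as control, followed by a ONE-Glo read.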
FLuc counter = inhibits or activates purified firefly luciferase, miR-21 counter-screen; P08659; purified FLuc, Km substrates, luminescence inhibition; Potency, µM (series often up to 57.5 µM), most hits filed as inhibitors; actives 6.9% (n = 360,000); note: nearly all actives have a fitted effect of over 55% in size
Target sequence (P08659 whole entry, looked up): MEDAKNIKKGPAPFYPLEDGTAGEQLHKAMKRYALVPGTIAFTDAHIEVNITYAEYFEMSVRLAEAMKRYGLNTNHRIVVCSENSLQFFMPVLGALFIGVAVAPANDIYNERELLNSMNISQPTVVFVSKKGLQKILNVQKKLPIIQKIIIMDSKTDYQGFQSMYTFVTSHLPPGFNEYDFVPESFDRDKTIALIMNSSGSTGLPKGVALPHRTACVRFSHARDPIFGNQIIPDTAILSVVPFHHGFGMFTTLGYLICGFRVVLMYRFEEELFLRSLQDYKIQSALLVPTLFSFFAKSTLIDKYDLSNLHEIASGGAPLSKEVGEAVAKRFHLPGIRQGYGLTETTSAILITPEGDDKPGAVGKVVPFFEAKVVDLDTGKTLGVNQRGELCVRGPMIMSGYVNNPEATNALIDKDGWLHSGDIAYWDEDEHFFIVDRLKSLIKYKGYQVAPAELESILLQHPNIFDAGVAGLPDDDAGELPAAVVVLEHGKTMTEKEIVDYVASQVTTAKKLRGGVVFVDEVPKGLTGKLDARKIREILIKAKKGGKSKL
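Purified P. pyralis luciferase, 10 nM final, with Km-level 10 uM D-luciferin and 10 uM ATP in 50 mM Tris acetate pH 7.5, 10 mM Mg acetate, 0.01% Tween-20, 0.05% BSA; 6-point qHTS titration about 60 µM downward; luminescence read.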
A number is an active result; - = inactive; ? = inconclusive; . = no result shown; [ ] = another dose, or the depositor's remark. Calls come from the whole dose curve; as a rule, active = well fitted curve in the direction sought with a large enough effect; inconclusive = small, poorly fitted or top-dose-only effect, or another doubt; inactive = no such curve, though single readings can be large; an effect the other way counts as inactive or inconclusive.

SMILES	Rab9 prom act	ELG1 genotoxic	NPC1 prom act	KinaseGlo FLuc	SMN2 splice up	FLuc counter
Cc1ccc2oc(=O)c3cc(C(=O)Nc4ccc(C)c(F)c4)sc3c2c1	.	.	.	.	-	-
Cc1ccc(Nc2nc(N)c3ccccc3n2)cc1Cl	0.63µM	?	0.56µM	.	.	0.95µM
O=C(NCCc1ccccc1)c1ccc([N+](=O)[O-])cc1	0.447µM	?	0.398µM	-	11.2µM	3.01µM
O=C(COC(=O)/C=C/c1ccccc1[N+](=O)[O-])Nc1ccc(OCc2ccccc2)cc1	?	?	?	-	13µM	-
Cc1cc(/C=N\NC(=O)COc2cccc3cccnc23)c(C)n1-c1ccccc1	-	-	-	-	.	1.35µM
Cc1cc(C)c(NC(=O)C2CCCN(C(=O)c3cnn(-c4ccccc4)c3-n3cccc3)C2)c(C)c1 (configuration not stated)	.	.	.	.	-	-
CCOc1ccc(NC(=O)c2ccc(NC(=O)Cc3n[nH]c(=O)c4ccccc34)cc2)cc1	-	9.2µM	-	.	.	-
CN(C)S(=O)(=O)c1cccc(NC(=O)COC(=O)c2cc(=O)c3ccccc3o2)c1	-	-	-	.	.	-
Cc1ccc(/C(N)=N/OC(=O)c2ccc(F)cc2)cc1	-	10.3µM	-	-	?	4.78µM
Cc1cc(C)c(-c2nc3ccccc3s2)[nH]1	-	?	-	.	.	4.8µM
O=C(NCCc1ccccc1F)c1ccc2c(c1)OCCO2	0.0006µM	?	0.025µM	.	.	0.048µM
COc1ccc2[nH]c3c(NCCCOC(C)C)ncnc3c2c1	0.79µM	?	1.8µM	.	.	6µM
COC(=O)c1ccc(C(NC(=O)OCc2ccccc2)/C(=C/[C@@H](C)C(=O)NCc2ccc(OC)c(OC)c2)c2cccnc2)cc1 (some centres not stated)	.	.	.	-	-	.
NCC(=O)NC1(C(=O)O)CCCC1	.	.	.	-[7.66 µM]	-[9.22 µM]	.
CCOc1ccccc1C(=O)N/N=C/c1c[nH]c2ccccc12	-	-	-	-	-	?
COc1ccc(Nc2nnc(SCC(=O)Nc3ccc4[nH]c(=O)[nH]c4c3)s2)cc1	-	-	-	.	.	2.4µM
COc1ccc(/C=C/C(=O)NC(=S)NNC(=O)Cc2cccs2)cc1	-	?	-	-	12.6µM	-
COc1cccc(NC(=O)Nc2cccc(C(=O)O)c2)c1	?	-	?	-	.	0.169µM
CCOC(=O)Cn1cnc(-c2ccc([N+](=O)[O-])cc2)c1	?	?	-	-	?	12µM
Clc1ccccc1-c1nc(-c2ccccc2)n[nH]1	2.8µM	?	3.2µM	-	?	6.7µM
CC(C)=CC[C@@H](O)C1=CC(=O)c2c(O)ccc(O)c2C1=O	.	.	.	.	-	.
COc1ccc(/C=C/C2=CC(C)(C)NC(=S)N2)cc1OC	-	-	-	-	-	-
O=c1[nH][nH]c(=O)c2c(NS(=O)(=O)c3ccccc3)cccc12	-	?	-	-	-	19µM
O=S1(=O)c2cccc3cccc(c23)N1Cc1nnc(-c2ccccc2Br)o1	-	-	-	-	-	-
CC1=C(c2ccc(C)cc2)S(=O)(=O)N=C1N1CCN(c2ccccc2)CC1	.	.	.	.	.	-
SMILES	Rab9 prom act	ELG1 genotoxic	NPC1 prom act	KinaseGlo FLuc	SMN2 splice up	FLuc counter
N#CC(C#N)=CNCCN1CCN(C=C(C#N)C#N)CC1	.	.	.	-[7.66 µM]	-[9.22 µM]	.
CCOc1ccc(C(=O)Nc2cccc(NC(=O)c3ccc(C(C)(C)C)cc3)c2)cc1Br	.	.	.	.	?	1.5µM
CCCn1c(/C=C/c2ccccc2)nc2ccccc21	1.8µM	?	1.8µM	-	11µM	3µM
O=C(CSc1nncs1)N1CCN(C(=O)c2ccco2)CC1	-	-	-	.	.	-
CCC(=O)N1CCc2cc(CNC(=O)Cc3ccc(OC)c(OC)c3)ccc21	.	.	.	.	.	-
COc1ccc(NC(=O)c2ccc(C)cc2)c(OC)c1	?	?	?	-	17.8µM	5.36µM
Cc1nnc(SCC(=O)NC2CC2)s1	-	-	-	.	.	-
O=C(Nc1ccc(Oc2ccc(C(=O)O)c(C(=O)O)c2)cc1)c1cccs1	-	-	-	-	.	21.3µM
O=C(Nc1nc2ccsc2c(=O)s1)c1ccc(F)cc1Cl	0.562µM	9.2µM	0.708µM	.	.	0.536µM
CC(C)Cc1cc(C(=O)Nc2ccc(Br)cc2)no1	?	?	?	.	.	2.7µM

Assay outcomes: PubChem BioAssay, National Center for Advancing Translational Sciences (NCATS)
